According to the supplement of paper PMC6555819:

Experiments:
Experiment in all cases: PBM binding z-score (relative to random genomic background probes); higher = stronger binding; sequences stand for … in GC…GCGATTGACAGCGTAGAATGAAGG
[1] = tested on: RARb homodimer (NR concentration 270 nM)
Procedure, shortened: (§1)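 Probes were double-stranded and carried 34-nt variable regions with direct-repeat seeds, single-nucleotide variants, half-site ablations and random human genomic background sequences, printed on custom Agilent 4×180K protein-binding microarrays. Arrays were incubated 1 h with ligand-free nuclear receptor dimers in PBS pH 7.4, 2% milk, 0.02% Triton X-100, 1 mM DTT, 0.2 mg/mL BSA and 0.4 mg/ml salmon testes DNA. Antibodies against each partner (one per run) detected binding, and scanned fluorescence was regression-normalized. Binding z-scores use the random background probes as reference.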

[2] = tested on: RARg:RXRa (NR concentration 270 nM, RXRa partner concentration 90 nM)
Procedure, shortened: as §1

[3] = tested on: RARg homodimer (NR concentration 270 nM)
Procedure, shortened: as §1

[4] = tested on: RXRa DBDmut IVT, anti-RXR (DBD mutation: RXRa K156A/R161A, NR concentration 90 nM)
Procedure, shortened: as §1

[5] = tested on: RXRa homodimer (NR concentration 180 nM)
Procedure, shortened: as §1

[6] = tested on: THRa:RXRa (NR concentration 90 nM, RXRa partner concentration 90 nM)
Procedure, shortened: as §1

[7] = tested on: THRa homodimer (NR concentration 90 nM)
Procedure, shortened: as §1

[8] = tested on: VDR homodimer (NR concentration 270 nM)
Procedure, shortened: as §1

Sequence	PBM binding z-score [1]	PBM binding z-score [2]	PBM binding z-score [3]	PBM binding z-score [4]	PBM binding z-score [5]	PBM binding z-score [6]	PBM binding z-score [7]	PBM binding z-score [8]
ATCGAAAGGTCGTGAGGTGAGTTTACAGAAAGGC	3.38	4.69	4.07	2.26	5.37	3.57	1.5	3.12
CGAAGTAGGTCAAAGGACAGTGAAAGGCGACGTA	3.05	4.15	4.75	1.19	3.67	2.1	-0.0786	0.382
CGAACTAGGTCTCCAGGACAGTGAAGAGGTTGGA	-0.111	-0.0715	0.188	-0.342	-0.062	1.11	0.505	-0.34
AGTCAAAGTTCAGCACGAGGTAACGTAAAGCACG	3.59	5.19	5.78	3.52	3.51	3.78	1.13	2.3
CTAACTAGGTCACCGGAAGGTCAAAGTCCGCATG	5.66	8.24	7.39	2.16	6.18	4.48	2.98	2.9
CATACAGGGTAAGCTAGGCCAGAGTAGGGACGGC	0.192	0.225	0.59	-0.744	0.077	1.49	-0.191	-0.259
CCAAGTAGGTTACGAGGGGGCATTCAGTGCGAAT	2.46	3.53	3.14	1.89	2.52	3.6	0.736	3.82
CGTCCAAGGTCAACGCTAGGTCAGTGAAAGCATT	5.38	7.88	7.21	3.69	6.38	4.61	3.53	2.6
CTATGTAGGTTAAGGGGGTCATTTAGTTTGAAAG	3.86	5.19	3.66	2.54	5.85	3.83	2.03	5.81
ATATCTAGGTAAAAGTTCAGTGAATCCCGAGGAT	2.58	2.11	2.05	0.832	1.62	1.38	0.52	2.01
GACACAGGGTCAGCTAGAGGCCAGAGTATGGAAA	3.17	6.46	4.41	1.3	4.1	3.1	-0.0446	0.591
CTATGTAGGCTAAGGGGGTCATTCAGTTTGAAAG	3.39	4.23	2.53	1.96	4.7	3.45	1.51	4.02
ATATGTAGGTGAGGGTCATTCAGAAAGTAGGGAA	3.13	3.24	3.06	1.67	3.67	2.56	1.31	2.76
ATGGAAAGGTCGTGAGGTGAGTATACAGAAAGGC	3.62	4.95	4.67	1.52	5.97	3.82	2.1	1.72
CCAGACAGGTGAAAGGTAACTCACTCTGGTACGC	0.88	1.34	0.948	0.0725	2.37	1.03	-0.0395	-0.0544
CTATGTAGGTTAAGGGGGTCATTCAATTTGAAAG	3.69	4.93	3.88	2.02	5.5	3.97	1.83	5.01
GATTACGGGTCAAAGGTTATAGCATGAATAGAAT	3.44	7.12	4.85	2.27	9.48	3.95	0.146	1.64
ATACGTAGGTTAGGGTCATTCAGAAAGTAGGGAA	3.19	4.12	3.37	2.35	5.33	4.07	2.92	3.67
TCATATAGGTAATAGGTGAAAGTCGGTGTGGTAA	0.632	0.482	0.284	1.59	1.53	0.534	0.384	0.435
CCGAGTAAGTTACGAGGGGGCATTCAGTGCGAAT	1.29	1.47	0.902	1.57	1.31	2.32	0.139	2.59
CTATGTAGGTTAAGGGGCTCATTCAGTTTGAAAG	0.464	0.537	0.331	0.357	0.409	0.521	0.0604	0.323
TCGAGTAGGATACGGGGGCATTCAGGGATGAAGA	1.19	1.52	0.916	1.24	1.29	3.47	0.629	2.79
CAAACTAGGTCAAAGGTCAAAGTTGAGCCAACCA	5.46	9.07	7.7	3.35	10.5	4.95	1.92	3.15
ATCGAATGGTCGAAGGTGAGTATACCCACCCGAA	0.0928	0.392	0.497	-0.884	0.585	0.0175	-0.459	-0.194
CCGAGTGGGTTACGAGGGGGCATTCAGTGCGAAT	1.94	2.95	2.18	1.09	1.75	3.72	0.652	3.43
AGTCATAGTTCACTAGGTAACGTAAGATTCAGCT	2.32	2.32	2.72	1.82	1.6	1.11	0.171	0.797

Sequence	PBM binding z-score [1]	PBM binding z-score [2]	PBM binding z-score [3]	PBM binding z-score [4]	PBM binding z-score [5]	PBM binding z-score [6]	PBM binding z-score [7]	PBM binding z-score [8]
CGTCCAAGGTCAAGCTCAGTGAAAGAGACTCGAA	3.96	6.43	6.63	3.51	6.22	3.76	2.32	2.03
CTAACTAGGTCACGAAAGGTCAAAGTCGAATGAC	5.7	7.92	8.55	2.56	8.14	5.08	2.55	3.54
TCGGGTAGGTTACGGGGGCATTCAGGGATGAAGA	3.18	4.23	4.1	3.04	3.43	4.32	3.14	4.85
TCTCGGAGGACACGAAAAGTCAGAGCTCGACATC	0.803	0.704	1.37	1.08	0.187	1.27	0.205	-0.252
CAAGCTAGGTCAAAGGTCAAAGTCGAGCCAACCA	5.17	9.17	8.1	3.05	10.6	4.96	1.45	3.39
CGAACTAGGTCACAAGGACAGTGAAGAGGTTGGA	3.36	4.24	4.8	1.32	3.1	3.33	1.7	0.816
GGAACGGGGGCAAGTTGATAGCAGAGTTTGATGG	2.35	3.33	3.16	3.37	2.6	2.51	1.27	4.04
CGTCCAAGGTCATAGGAGTTCAGTGAAGACAGAT	4.79	6.25	6.57	4.22	6.23	4.71	2.7	5.97
TCGAGTAGGTTACGGGGGCATTTAGGGATGAAGA	2.32	3.47	2.58	2.03	2.73	4.01	1.4	3.52
CGAACTAGCTCAAGGACAGTGAATCTCCGCACGC	0.214	-0.134	-0.141	0.392	-0.227	1.42	1.48	0.226
ACTCGGAGGACAAAGGTAAGAGCTACGCCAGTGA	0.319	1.08	1.1	0.376	0.494	0.863	-0.169	-0.2
CCTACAGGGCCAAGGTCATTGATCAGTCAAAGCA	3.47	3.94	3.71	1.5	3.32	3.46	1.93	2.91
ACTAGCAGGCCAAAGGTCACTCAAGATTAGTCCG	4.87	6.14	5.41	0.861	6.31	3.6	0.91	1.58
TCGAGCAGGTTACGGGGGCATTCAGGGATGAAGA	2.18	3.37	2.29	1.34	2.92	3.65	0.993	2.9
TCAGATAGGTAAAGGTGAAAGTCGAACGATATGA	1.76	1.57	1.27	0.734	2.33	1.33	-0.218	-0.344
CGAACTAGGTCACCAGGAGAGTGAAGAGGTTGGA	3.18	4.34	5.04	1.08	3.02	2.98	1.09	0.207
CCTACTGGGCCAAGGTCATTGACCAGTCAAAGCA	3.43	3.87	3.66	0.966	4.1	3.67	2.29	2.59
CCTCGGAGGACACCAGGAGGTCAGAGCTGCCAGA	3.49	3.94	3.53	-0.302	2.11	2.93	1.37	1.13
CTATGTAGGTTAAGGGGGTCATTCCGTTTGAAAG	3.76	5.11	4.02	2.32	5.96	3.58	1.83	5.23
TCGAGTAGGTTACGGGGGTATTCAGGGATGAAGA	1.58	2.08	1.62	1.44	2.06	2.99	1.08	1.21
AGAATGGGGTTAAGATCAGGGAAACAGAATACAT	1.9	2.99	1.4	1.99	4.56	3.23	1.67	1.27
ATATGTAGGTTAGGGTCATTCATAAAGTAGGGAA	3.59	4.05	3	2.76	5.31	4.21	3.65	4.32
AGAATGAGGTTACCAAAGATCAGTGAAACGCTTG	0.66	2.09	1.51	1.14	2.67	2.65	0.639	0.206
CTATGTAGGTTATGGGGGTCATTCAGTTTGAAAG	4.1	5.57	4.08	2.33	6.38	3.9	2.67	6.69
CCGAGTAGGTTACGAGGGGGCTTTCAGTGCGAAT	0.961	1.85	1.36	0.879	1.08	2.33	0.299	0.538
CGTCAAAGTTCAACTAAGTTAACGTAAAGCACGC	4.02	5.7	6.78	4.7	5.2	4.32	0.349	3.74
